This experiment can be described thus: blockers of oleate-driven lipid droplets in liver cells – imaging, AML12 mouse hepatocytes, single concentration, high-content, confirmation (AID 463183).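 As to cell count: cells counted after overnight compound exposure.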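 As to inhibition: plate controls were DMSO with oleic acid for no effect and 5 µM Triacsin-C for full effect.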 To be noted: BODIPY lipid droplet imaging, at 5.2 µM, droplets induced with 100 µM oleic acid; cell count: measured here: cell count, cytotoxicity; inhibition: stronger effect = higher value.

Each structure is given as a SMILES string. The list shows a part of the results. Calls of active or inactive are those of the source.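 The calls were made as follows: active = inhibition of lipid droplet metric at least 50%, with more than 300 cells in each of four replicates; inconclusive = wells under 300 cells, flagged as toxic or low count; inactive = the rest.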

By inhibition is commonly meant the change of the read-out against control, counted positive when it falls.

As for `CCOc1ccc(CCNC(=O)Nc2ccccc2)cc1OCC`, the cell count was 1550 cells and the inhibition was 109% (active).

With `CC(C)(C)NC(=O)Cn1cnc2cc([N+](=O)[O-])ccc2c1=O`, the cell count worked out at 1630 cells and the inhibition is 21.8% (inactive).

Consider `Cc1c(C(=O)NCc2ccccc2)cnn1-c1ccccc1`, for which the cell count turned out to be 1670 cells and the inhibition was 26.9% (inactive).

On to `CCCN(CCC)c1nc2c(C)cccn2c(=O)c1/C=C1/SC(=S)N(Cc2ccco2)C1=O`, for which the cell count amounted to 1560 cells and the inhibition was 51.2% (inactive).

Consider `Cn1c(=O)[nH]c(=O)c2c1nc(N1CCN(C(c3ccccc3)c3ccccc3)CC1)n2CCO`, for which the cell count was found to be 1570 cells and the inhibition is 78.2% (active).

As for `Cc1cc(C(=O)NC2CCCc3c2cnn3-c2cccc(C)c2C)c(C)o1` (configuration not stated), the cell count is 1560 cells and the inhibition is 78.5% (active).

Regarding `Cc1ccc(N2C(=O)C(NC(=O)c3c(F)cccc3F)(C(F)(F)F)C3=C2CC(C)(C)CC3=O)cc1` (configuration not stated), the cell count was determined as 1590 cells and the inhibition is 87.5% (active).

On to `CCCc1ccc(-c2csc(NC(=O)Cc3cccs3)n2)cc1`, for which the cell count is 1560 cells and the inhibition was 104% (active).

Take `CCCCN1C(=O)/C(=C/C=C2/C=Cc3ccccc3N2CC)SC1=S`: the cell count is 1580 cells and the inhibition was -4.78% (inactive).

Turning to `CCOC(=O)C1=C(CC)OC(N)=C(C#N)C1c1ccc(F)cc1F` (configuration not stated), the cell count is 1680 cells and the inhibition is 10.3% (inactive).

For `CC(NC(=O)c1cccc2ccccc12)c1ccc2c(c1)CCCC2` (configuration not stated), the cell count was 1640 cells and the inhibition was 98.5% (active).

As for `COc1ccc(OC)c(-c2csc(-c3cccs3)n2)c1`, the cell count stood at 1580 cells and the inhibition was 13.4% (inactive).

Turning to `COc1ccc(Cl)cc1NC(=O)CN(C)C(=O)CCCc1c[nH]c2ccccc12`, the cell count was 1450 cells and the inhibition is 85% (active).

On to `O=C(CN1CCc2cc3c(cc2C1)OCCCO3)Nc1ccccc1`, for which the cell count stood at 1530 cells and the inhibition is 15.8% (inactive).

In the case of `O=C1Nc2ccc(Br)cc2/C1=N/N=C/C1=C(N2CCOCC2)C(=C\c2ccccc2)/CC1`, the cell count came out at 1660 cells and the inhibition is 65.8% (active).

`COc1ccc(C(C(=O)NC(C)(C)C)N(Cc2ccc(F)cc2)C(=O)CCC(=O)Nc2cc(C)on2)cc1` (configuration not stated): the cell count was 1630 cells and the inhibition is 108% (active).

In the case of `O=[N+]([O-])c1ccccc1N/N=C1\CCc2ccccc21`, the cell count was 1520 cells and the inhibition is 31.2% (inactive).

For `CCOc1ccc(CCNC(=O)CCc2nnc3ccc(N4CCCC4)nn23)cc1OCC`, the cell count is 1650 cells and the inhibition is 100% (active).

For the molecule `CN(C)c1ccc(Nc2c3c4c(cccc4n(C)c2=O)C(=O)c2ccccc2-3)cc1`, the cell count was determined as 1580 cells and the inhibition is 14.8% (inactive).

For `COc1cccc(/C=C(/CC(=O)Nc2ccc(N3CCOCC3)cc2)c2nc3ccccc3s2)c1`, the cell count turned out to be 1580 cells and the inhibition was 94.7% (active).

Consider `CCCN(CCC)c1ccc(C(O)c2nnc(-c3ccccc3)o2)cc1` (configuration not stated), for which the cell count was 1610 cells and the inhibition was 106% (active).

With `COCCCNC(=O)CN1C(=O)CSc2ccc(S(=O)(=O)N3CCOCC3)cc21`, the cell count amounted to 1530 cells and the inhibition was -1.8% (inactive).

Take `COc1ccc(/C=C(\NC(=O)c2ccc(OCC(C)C)cc2)C(=O)OCc2ccco2)cc1`: the cell count was found to be 1460 cells and the inhibition is 91.6% (active).

As to `COc1cc(/C=N/NC(=O)Nc2ccccc2)ccc1OCCOc1ccccc1C`, the cell count is 1640 cells and the inhibition is -21.6% (inactive).

In the case of `CCc1ccc(NC(=O)C(C)OC(=O)/C=C/c2cccc([N+](=O)[O-])c2)cc1` (configuration not stated), the cell count stood at 1510 cells and the inhibition is 48% (inactive).

As to `Cc1cc(NC(=O)CSc2nc(C(C)C)nc3sc4c(c23)CCC(C)C4)no1` (configuration not stated), the cell count stood at 1700 cells and the inhibition was 105% (active).

These data come from PubChem BioAssay AID463183 (Sanford-Burnham Center for Chemical Genomics, 2010).
